Source: PubChem BioAssay
A number with no mark means an inactive call. The rule behind the calls is not given here.

What follows are molecules tested against Pantothenate synthetase (Mycobacterium tuberculosis (strain ATCC 25618 / H37Rv)) (UniProt P9WIL5) (assay: Recombinant Mtb pantothenate synthetase (PanC) inhibitors, coupled enzyme, confirmatory (AID 375;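 note: 0% = full reaction with vehicle and 100% = no enzyme background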)). Conditions: coupled enzyme assay; at 10 µM, active compounds read high.
Chain of Pantothenate synthetase (Mycobacterium tuberculosis (strain ATCC 25618 / H37Rv)) (P9WIL5 whole entry, looked up): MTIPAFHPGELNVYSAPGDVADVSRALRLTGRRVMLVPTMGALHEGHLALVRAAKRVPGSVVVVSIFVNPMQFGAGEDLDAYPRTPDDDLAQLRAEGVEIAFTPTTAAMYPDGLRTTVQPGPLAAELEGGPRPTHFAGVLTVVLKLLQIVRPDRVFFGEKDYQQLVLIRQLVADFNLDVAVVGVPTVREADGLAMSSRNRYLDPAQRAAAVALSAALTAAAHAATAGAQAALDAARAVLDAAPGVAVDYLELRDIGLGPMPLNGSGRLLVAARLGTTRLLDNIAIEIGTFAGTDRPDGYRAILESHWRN

| Structure (SMILES) | inhibition [%] |
| --- | --- |
| Cc1cc(C)cc(N2C(=O)C3C4C=CC(C4)C3C2=O)c1 (stereo not given) | 0 |
| COc1ccc(S(=O)(=O)Nc2ccccc2OC)cc1C | 2 |
| COC(=O)c1oc2ccc(OC)cc2c1N | 5 |
| CC1CCCCC1NC(=O)CN1CCN(Cc2ccccc2Cl)C1=O (stereo not given) | 0 |
| CCOC(=O)C1=C(N)OC2=C(C(=O)CC(C)(C)C2)C1c1ccco1 (stereo not given) | 5 |
| Cc1cc(C)n(-c2nc(C)nc3c2cnn3-c2ccccc2)n1 | 0 |
| CC(=O)N1CCN=C1SCc1ccc(Br)cc1 | 4 |
| Cc1[nH]nc2c1C(C1CC=CCC1)C(C#N)=C(N)O2 (stereo not given) | 3 |
| Cc1onc(-c2ccccc2Cl)c1C(=O)Nc1cccc(-c2cn3cccnc3n2)c1 | 7 |
| COc1ccc(N(C(=O)c2ccco2)S(=O)(=O)c2cc(OC)ccc2OC)cc1 | 0 |
| CC(=O)Nc1cccc(NC(=O)c2oc3ccccc3c2C)c1 | 0 |
| Cc1cnc(-c2nnc(N(C)C(=O)C3CCOC3)s2)cn1 (stereo not given) | 3 |
| Cn1c(C(=O)NCCC2=CCCCC2)cc2c(=O)n3ccccc3nc21 | 0 |
| COc1cccc2c(=O)cc(C)n(CC(=O)Nc3ccc(C)c(C)c3)c12 | 0 |
| CSc1nc(C)cc(OCC(=O)N2CCOCC2)n1 | 0 |
| Cc1cccc(-n2c(Cc3cc(=O)[nH]c(=O)[nH]3)nnc2SCC(=O)NCc2ccco2)c1 | 4 |
| CCOc1ccc(CCN2C(=O)C3C4C=CC(C4)C3C2=O)cc1OCC (stereo not given) | 3 |
| CC(=O)Nc1ccc(S(=O)(=O)N2CCC(NC(C)=O)(c3cccc(F)c3)CC2)cc1 | 0 |
| CC(C)c1nnc(NC(=O)CCC(=O)NCc2ccc3c(c2)OCO3)s1 | 3 |
| FC(F)(F)c1cccc(N2CCN(c3nnnn3-c3ccccc3)CC2)c1 | 0 |

| Structure (SMILES) | inhibition [%] |
| --- | --- |
| COc1ccc(CC(=O)OCc2nnc(C3COc4ccccc4O3)o2)cc1OC (stereo not given) | 0 |
| O=C(CSc1ncn[nH]1)c1ccco1 | 0 |
| Cc1ccc2oc(=O)c3cnn(CC(=O)N4CCCc5ccccc54)c3c2c1 | 1 |
| Cc1ccc(-c2nnn(CC(=O)N(CC(=O)NC3CCCCC3)c3cnc4ccccc4c3)n2)o1 | 8 |
| O=C(NCC1CCCO1)C1CCC(CNS(=O)(=O)c2ccccc2)CC1 (stereo not given) | 5 |
| CC(=O)NC(=O)NC1CSCC1OC(C)=O (stereo not given) | 4 |
| CN(C)S(=O)(=O)N1CCN(c2cccc(Cl)c2)CC1 | 0 |
| Fc1ccccc1C(c1nnnn1Cc1ccc2c(c1)OCO2)N1CCN(Cc2ccccc2)CC1 (stereo not given) | 3 |
| Cc1cc(C)cc(OCC(=O)NC2=NCCS2)c1 | 0 |
| CCOC(=O)CSc1nnc(CNC(=O)c2cccs2)n1-c1cc(OC)ccc1OC | 1 |
| O=C(CSc1nnc(-c2cccnc2)o1)Nc1ccccn1 | 0 |
| Clc1ccc(CSc2nnc(Cn3cnc4ccccc43)o2)cc1 | 0 |
| Cc1nc2cc(C(=O)O)ccc2n1-c1ccc(F)cc1F | 2 |
| N#CCC(=O)N1CCn2c1nc1ccccc12 | 0 |
| Cc1ccc(C(=O)NC(Cc2c[nH]c3ccccc23)C(=O)O)o1 (stereo not given) | 0 |
| O=C(O)CCCc1ccccc1 | 0 |
| Clc1ccccc1OCCCCn1ccnc1 | 0 |
| COc1ccc(C(=O)NC(=O)CSc2nnc(-c3ccco3)n2-c2ccccc2)cc1 | 0 |
| COc1ccc(-c2nnc(SCC(=O)Nc3ccc(Cl)cc3)n2C)cc1 | 0 |
| FC(F)(F)c1cc(-c2ccco2)nc(NCc2ccco2)n1 | 0 |
